PubChem BioAssay AID2314 (National Center for Advancing Translational Sciences (NCATS), 2010)
Out of some 300,000 compounds screened, about 37,000 (12%) were called active. For the sample, actives were picked, then their nearest neighbours and some compounds at random. Unmarked numbers belong to inactive results. No stated cut-off is given here; in the data, active means max response mostly above about 13% (no sharp cut-off); inactive means mostly below about 14%.

Test: Cycloheximide Counterscreen for Small Molecule Inhibitors of Shiga Toxin; further: read at 38.3 µM for the half of the compounds with a filed dose; 0% is about no effect
Conditions: cell reporter, cycloheximide protein synthesis inhibition counterscreen; hits give high values

SMILES | max response
CCOc1ccc(N/C(N)=N/c2nc(C)c(C)c(=O)[nH]2)cc1 | 0.863%
CCOC(=O)c1cnc(Nc2nc3ccccc3o2)nc1CSC(=S)N1CCCCC1 | 10.5%
O=C(CSc1nnc(-c2ccco2)n1CC1CCCO1)c1ccccc1 (stereo unspecified) | 8.39%
CC(=O)c1cccc(NC(=O)c2ccncc2)c1 | 7.01%
O=C(Nc1ccon1)c1sc2ccccc2c1Cl | 64.4% (active)
CN(C)/C=C(/C(=O)c1ccccc1)S(=O)(=O)c1ccc(Cl)cc1 | 9.87%
CCOc1ccc(C(=O)Nc2ccncc2)cc1 | 23.7% (active)
CC(NC(=O)CCC(=O)N1CCN(S(=O)(=O)c2ccc(Cl)cc2)CC1)c1ccccc1 (stereo unspecified) | 4.89%
Cc1nn(Cc2ccc(C(=O)N3N=C(C(F)F)CC3(O)C(F)F)cc2)c(C)c1[N+](=O)[O-] (stereo unspecified) | -2.42%
O=C(CSCc1cccs1)N1CCCC1 | 31.1% (active)
Cc1ccnc2nc(C(=O)Nc3nnc(-c4ccccc4)o3)nn12 | 23.5% (active)
CCOC(=O)C(Cc1ccc(N)cc1)N1C(=O)c2ccccc2C1=O (stereo unspecified) | 15%
O=c1c2ccccc2nc(-c2ccco2)n1-c1ccc(Br)cn1 | -3.55%
CCOc1ccc(C(=O)NC(=S)Nc2ccc(NC(=O)C(C)C)cc2)cc1[N+](=O)[O-] | -1.26%
O=C1c2ccccc2C(=O)C1c1ccccc1F | -5.87%
CCCCCCC(O)(CCN1CCCCC1)c1ccccc1 (stereo unspecified) | -3.74%
CCCCN(CCCC)CC(O)Cn1c2ccccc2c(=O)c2ccccc21 (stereo unspecified) | 1.42%
CCC(C(=O)Nc1ccc(C(C)C)cc1)c1ccccc1 (stereo unspecified) | -1.28%
COc1ccc(N(Cc2ccccc2)S(=O)(=O)c2cccc(C(=O)O)c2)cc1 | -3.66%
Cc1cc(/C=C2/C(=N)N3C(=NC2=O)SN=C3S(C)(=O)=O)c(C)n1-c1ccccc1 | 28.8% (active)
COc1ccc(Br)cc1C1C2C=CCC(C)C2C(=O)N1Cc1ccccc1 (stereo unspecified) | 2.32%

SMILES | max response
CSCc1ccc(C(=O)Nc2cc(C)cc(C)c2)cc1 | 41.7% (active)
CCc1ccc(NC(=O)C(=O)N/N=C(\C)CC(=O)NCCOC)cc1 | 20.1%
Clc1ccc(Cc2nnc(-c3cccs3)o2)cc1 | 32.7% (active)
O=c1[nH]c(=S)[nH]c2[nH]c(=S)[nH]c12 | -3.22%
Cc1coc2c(O)cc3c(c12)OC1(N2CCCCC2)C(=O)NCCCC31 (stereo unspecified) | -0.492%
O=S(=O)(c1ccc(Cl)cc1)c1nc(-c2ccco2)oc1N1CCCCC1 | 3.16%
Fc1ccc2c(c1)C(c1cccnc1)=NNC(c1cccs1)=N2 | 14.7%
Cc1cccc(NC(=S)N2CCC(c3nc4ccccc4s3)CC2)c1 | -8.19%
O=C(O)CC(c1ccccc1F)N1Cc2ccccc2C1=O (stereo unspecified) | -3.84%
COc1ccc(C(=O)Nc2ccccc2C(=O)N2CCN(c3ccccc3)CC2)cc1 | 11.6%
COc1ccc2[nH]c(=O)c(-c3noc(-c4ccc(F)cc4)n3)cc2c1 | 41% (active)
Cc1cc(C)nc(NC(=O)Nc2ccccc2C(F)(F)F)n1 | 25.8% (active)
COC(=O)c1ccc(NC(=O)CSc2nncn2-c2cccnc2)cc1 | 3.92%
O=C(c1ccc(Cl)c(S(=O)(=O)N2CCCCC2)c1)N1CCCCCC1 | -2.78%
CN(C)c1ccc(N/C=C/C(=O)C(F)(F)F)cc1 | 55.6% (active)
O=C(COC(=O)CCC(=O)c1cccs1)NCc1ccco1 | 1.52%
COc1ccc(CSc2nnnn2-c2ccc(O)cc2)cc1F | -3.78%
COc1ccccc1CCNS(=O)(=O)c1cc2c3c(c1)C(C)C(=O)N3CCC2 (stereo unspecified) | 4.12%
CN1CCN(C(=O)c2cnn(-c3ccccc3)c2NC(=O)c2ccc([N+](=O)[O-])cc2)CC1 | -1.78%
Cc1ccnc(NC(=O)c2ccc(Cl)c([N+](=O)[O-])c2)c1 | 28.9% (active)
Cc1cccc(NC(=O)COC(=O)CCc2ccccc2)c1C | -2.64%

SMILES | max response
CCOC(=O)C1=C(c2ccc(OC)cc2)C(=O)c2ccccc2C1=O | 1.07%
COc1ccc(C(=O)Nc2ccc(CN3CCOCC3)cc2)cc1 | 21.3%
O=C(NCCc1c[nH]c2ccccc12)C1CCN(Cc2ccc(Br)cc2)CC1 | -1.22%
CC(C)C(=O)OCC(=O)Nc1ccc2c(c1)CCC2 | 2.17%
COCCc1nn2c(=O)cc(COC(=O)c3cc(OC)c(OC)c(OC)c3)nc2s1 | 3.56%
COC(=O)[C@@H]1CCCN1C(=O)c1cc(COc2cccc3cccnc23)on1 | -3.11%
COc1ccc(Nc2nc(-c3cccnc3)nc3ccccc23)cn1 | -4.67%
O=C(Nc1cccc(NC(=O)c2ccco2)c1)c1cnccn1 | 6.96%
Cc1oc2c(C)c3oc(=O)c(CC(=O)N[C@@H](CC(C)C)C(=O)N[C@@H](Cc4ccccc4)C(=O)O)c(C)c3cc2c1C | -3.89%
N=c1oc2ccccc2cc1C(=O)NCc1ccccc1 | 41.3% (active)
CC1CCN(C(=O)CN(c2ccc(Oc3ccccc3)cc2)S(C)(=O)=O)CC1 | 0.761%
COc1ccc(C(=O)N/N=C(\C)CC(=O)Nc2ccc(Cl)cn2)cc1 | 28.3% (active)
Cc1ccc(NC(=O)NCC(c2cccnc2)N2CCOCC2)cc1 (stereo unspecified) | -4.08%
O=C(CSc1nc2ccccc2[nH]1)c1cccs1 | 47.2% (active)
Cc1ccccc1NC(=O)CN1C(=O)N/C(=C\c2cccn2-c2cccc(C(=O)O)c2)C1=O | -9.3%
CC(=O)c1ccc2c(c1)OCCOCCOc1ccc(C(C)=O)cc1OCCOCCO2 | 0.857%
COc1ccc(NC(=S)SC)cc1OC | -3.14%
COc1ccc2oc(=O)c(C(=O)N3CCCc4ccccc43)cc2c1 | 0.681%
Cc1ccc(S(=O)(=O)N(C)C)cc1NC(=O)COC(=O)C1COc2ccccc2O1 (stereo unspecified) | -1.56%
